Source: PubChem BioAssay (Tox21)
Results filed as inconclusive are left out. Entries that show only a call come without a potency. Calls of active or inactive are those of the source. Calls come from the whole dose curve; as a rule, active = well fitted inhibition curve with a large enough effect in the signal ratio in the repeat runs; inconclusive = weak or mixed curves, or effect the other way; inactive = flat fitted curve, though single readings scatter; the % refers to the signal ratio.

Assay: qHTS assay for small molecule disruptors of the mitochondrial membrane potential (AID 720635)
Settings: HepG2 mitochondrial membrane potential, Mito-MPS dye ratio; series mostly up to 83.2 µM
From the text: U.S. Tox21 Program National Center for Advancing Translational Sciences [NCATS] NIH Chemical Genomics Center [NCGC] U.S. Environmental Protection Agency [EPA] National Institutes of Environmental Health Sciences [NIEHS] National Toxicology Program [NTP] U.S. Food and Drug Administration [FDA] Tox21 Assay Overview: Mitochondrial membrane potential (MMP), one of the parameters for mitochondrial function, is generated by mitochondrial electron transport chain that creates an electrochemical gradient by a series of redox reactions. This gradient drives the synthesis of ATP, a crucial molecule for various cellular processes. Measuring MMP in living cells is commonly used to assess the effect of chemicals on mitochondrial function. […] The dye accumulates in the mitochondria of healthy cells as aggregates, with red fluorescence. The mitochondrial potential collapses and the dye can no longer accumulate in the mitochondria and remains in the cytoplasm in monomers, with green fluorescence.
Tox21 Assay Protocol Summary: 2,000 HepG2 cells in 5 uL/well were dispensed into black, clear-bottom 1536-well plates using a Multidrop Combi (Thermo Scientific) dispenser. The assay plates were incubated overnight at 37C to allow cells to attach to the wells, followed by the transfer of 23 nL compound or DMSO vehicle by a pin tool (Kalypsys). The plates were incubated for 1 hr at 37C and 5% CO2, followed by the addition of 5 uL of 2X Mito-MPS dye (BD Biosciences) into each well using Flying Reagent Dispenser (Aurora Discovery) and then following 30 min incubation at 37C. Fluorescence intensity (490nm excitation and 535nm emission for monomers; and 540nm excitation and 590nm emissions for aggregates) was measured using an Envision plate reader.
Potency is the fitted concentration of half-maximal effect.

Compound	Potency	ratio activity, negative = MMP loss
O=C1OC(=O)C2CC=CCC12 (stereo not given)	inactive	
CCC(CC)C(=O)O	inactive	
COc1ccc(/C=C/S(=O)(=O)NC(=O)c2ccc(C)cc2Cl)cc1	61.1 µM (active)	
C/C(=C(\CCO)SS/C(CCO)=C(\C)N(C=O)Cc1cnc(C)nc1N)N(C=O)Cc1cnc(C)nc1N	inactive	
CC(C)CC(C)(C)C	inactive	
CO[C@@H]1[C@@H](O[C@@H]2O[C@H](C)[C@@H](O[C@H]3C[C@@](C)(O)[C@@H](O)[C@H](C)O3)[C@H](N(C)C)[C@H]2O)[C@@H](CC=O)C[C@@H](C)[C@@H](O[C@@H]2CC[C@H](N(C)C)[C@@H](C)O2)/C=C/C=C/C[C@@H](C)OC(=O)C[C@H]1OC(C)=O	inactive	
CC(C)=CCC/C(C)=C/C=N/O	inactive	
C=Cc1ccc(C=C)cc1	inactive	
c1ccc(CN(Cc2ccccc2)Cc2ccccc2)cc1	30.6 µM (active)	
Nc1ccc(C(=O)Oc2ccccc2)c(O)c1	29.8 µM (active)	
Nc1cccc2c(=O)[nH][nH]c(=O)c12	inactive	
CCCc1nc(C)c2c(=O)[nH]c(-c3cc(S(=O)(=O)N4CCN(CC)CC4)ccc3OCC)nn12	inactive	
CCCCCCCCCCCCSCCOCCO	inactive	
COc1ccc(/C=C/c2cc(OC)cc(=O)o2)cc1	inactive	
O=c1[nH][nH]c2ccccc12	inactive	
O=[N+]([O-])c1ccccc1CCO	inactive	
CC(C)NC(=O)c1ccccc1N	inactive	
CCCCCCCCNC	inactive	
CCC[Si](OC)(OC)OC	inactive	
C=CC(=O)OCCCCCCCCCC	inactive	

Compound	Potency	ratio activity, negative = MMP loss
CCCCCCCCC(=O)OCC(C)OC(=O)CCCCCCCC (stereo not given)	inactive	
CCCCCCCCCC(C)C=O (stereo not given)	inactive	
CC(C)(C(=O)O)c1ccc(C(O)CCCN2CCC(C(O)(c3ccccc3)c3ccccc3)CC2)cc1 (stereo not given)	inactive	
Cc1ccc2ccccc2c1[N+](=O)[O-]	inactive	
OCCOc1cccc(OCCO)c1	inactive	
O=[N+]([O-])c1ccc(Cl)cc1Cl	inactive	
CC1=C(C)C(=O)C(C(CCCCCC(=O)O)c2ccccc2)=C(C)C1=O (stereo not given)	inactive	
COC(=O)C(C)(C)C	inactive	
CCCCCCCCCCCC(=O)OCC	inactive	
C[C@H]1C[C@H]2[C@@H]3CCC4=CC(=O)C=C[C@]4(C)[C@@]3(F)[C@@H](O)C[C@]2(C)[C@@]1(O)C(=O)COP(=O)(O)O	inactive	
CCc1c(C)[nH]c2c1C(=O)C(CN1CCOCC1)CC2 (stereo not given)	inactive	
Nc1ccc(F)cc1F	inactive	
O=C1C=CCCC1	inactive	
CCCCCCCCCCCCCCCCCCCl		-5.25% [at 8.08 µM] (inactive)
Cc1cccc(C)c1NC(=O)CN1CCCC1	inactive	
C=CC(C)(O)CC/C=C(/C)CCC=C(C)C (stereo not given)	inactive	
CC(CN=Cc1ccccc1O)N=Cc1ccccc1O (stereo not given)	inactive	
COC(=O)c1cc(Cl)ccc1[N+](=O)[O-]	inactive	
COc1ccc(C(=O)Nc2ccccc2)cc1[N+](=O)[O-]	2.75 µM (active)	
CCCC(=O)OCCC(C)C	inactive	
